Assays:
Assay in all cases: DAPPL (digital affinity profiling via proximity ligation, sequencing); 10 mM Tris-HCl pH 7.5, 50 mM NaCl, 1 mM DTT, 4% glycerol, room temperature, 30 min; GST-TFs on glutathione beads, 16-mer random dsDNA library, 0.1% formaldehyde crosslink after washing; high values mean tight binding
Settings in all cases: protein: recombinant; tags: N-terminal GST; dsDNA, one strand shown
[1] = biological target: ETV1 (Homo sapiens, UniProt P50549 1-477)
Summary of the method: (§1)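 The binding signal reported is, for every hexamer, its read frequency for a factor over its read frequency for the tag-only sample. Reads came from pools of yeast-expressed, GST-fused human transcription factors on glutathione beads, barcoded with DNA and mixed with that sample, which were incubated with 200 nmole of a random double-stranded 16-mer DNA library in Tris/NaCl/DTT/glycerol buffer at room temperature for 30 min. After washing, the pools were crosslinked with 0.1% formaldehyde, proximity-ligated with BsaI/T4 ligase for 1 h at 37 °C, PCR-amplified and sequenced on an Illumina NextSeq500.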

[2] = biological target: T1, ERF (Homo sapiens, UniProt P50548 1-548)
T1 sequence: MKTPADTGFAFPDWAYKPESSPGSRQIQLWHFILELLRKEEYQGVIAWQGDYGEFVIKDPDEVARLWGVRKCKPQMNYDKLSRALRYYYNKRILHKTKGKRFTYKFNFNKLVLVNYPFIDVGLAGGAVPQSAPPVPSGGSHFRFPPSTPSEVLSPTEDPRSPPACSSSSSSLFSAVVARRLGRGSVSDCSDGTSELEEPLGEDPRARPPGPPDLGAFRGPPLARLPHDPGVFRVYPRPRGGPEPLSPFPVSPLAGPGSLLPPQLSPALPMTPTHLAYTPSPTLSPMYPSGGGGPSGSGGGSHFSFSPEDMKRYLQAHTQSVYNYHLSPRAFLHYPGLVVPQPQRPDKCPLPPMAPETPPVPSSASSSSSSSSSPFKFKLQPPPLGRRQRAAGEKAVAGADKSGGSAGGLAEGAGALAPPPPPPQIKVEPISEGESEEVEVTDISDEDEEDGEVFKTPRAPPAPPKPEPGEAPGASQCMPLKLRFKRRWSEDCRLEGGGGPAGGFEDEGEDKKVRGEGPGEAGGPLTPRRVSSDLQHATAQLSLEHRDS
Summary of the method: as §1

[3] = biological target: T2, ETV3L (Homo sapiens, UniProt Q6ZN32 1-361)
T2 sequence: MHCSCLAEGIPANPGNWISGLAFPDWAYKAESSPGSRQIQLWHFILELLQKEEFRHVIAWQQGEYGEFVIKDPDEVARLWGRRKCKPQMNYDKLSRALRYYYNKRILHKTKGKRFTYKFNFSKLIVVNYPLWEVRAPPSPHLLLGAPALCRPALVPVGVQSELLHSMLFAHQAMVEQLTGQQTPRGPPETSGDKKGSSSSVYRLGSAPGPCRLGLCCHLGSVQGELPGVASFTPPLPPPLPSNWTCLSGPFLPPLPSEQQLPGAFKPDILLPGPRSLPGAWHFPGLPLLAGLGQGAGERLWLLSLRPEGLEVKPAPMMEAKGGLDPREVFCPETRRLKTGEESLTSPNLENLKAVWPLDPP
Summary of the method: as §1

[4] = biological target: T3, ETS2 (Homo sapiens, UniProt P15036 1-469)
T3 sequence: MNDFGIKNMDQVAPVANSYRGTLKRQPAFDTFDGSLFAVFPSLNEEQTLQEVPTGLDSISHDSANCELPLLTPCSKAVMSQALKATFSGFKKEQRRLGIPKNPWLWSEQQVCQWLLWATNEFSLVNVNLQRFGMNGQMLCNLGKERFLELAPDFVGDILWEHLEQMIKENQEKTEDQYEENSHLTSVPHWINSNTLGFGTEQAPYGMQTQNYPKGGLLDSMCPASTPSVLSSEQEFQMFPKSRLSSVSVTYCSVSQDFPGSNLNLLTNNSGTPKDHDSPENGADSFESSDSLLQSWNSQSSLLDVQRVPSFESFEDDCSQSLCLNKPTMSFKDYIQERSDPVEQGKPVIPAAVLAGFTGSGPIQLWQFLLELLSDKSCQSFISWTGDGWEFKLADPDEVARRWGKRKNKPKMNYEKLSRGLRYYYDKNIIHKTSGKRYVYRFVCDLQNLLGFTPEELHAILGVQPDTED
Summary of the method: as §1

[5] = biological target: T4, SPDEF (Homo sapiens, UniProt O95238 1-335)
T4 sequence: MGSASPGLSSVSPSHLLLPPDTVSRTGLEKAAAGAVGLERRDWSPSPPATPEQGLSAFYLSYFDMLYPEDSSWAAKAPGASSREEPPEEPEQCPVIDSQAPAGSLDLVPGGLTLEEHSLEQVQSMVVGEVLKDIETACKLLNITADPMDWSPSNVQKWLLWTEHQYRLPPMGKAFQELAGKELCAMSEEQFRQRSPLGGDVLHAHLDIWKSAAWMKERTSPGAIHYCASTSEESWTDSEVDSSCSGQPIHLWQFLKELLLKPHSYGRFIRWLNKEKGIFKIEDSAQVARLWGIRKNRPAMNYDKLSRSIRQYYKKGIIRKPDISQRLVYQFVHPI
Summary of the method: as §1

[6] = biological target: T5, ETV7 (Homo sapiens, UniProt Q9Y603 1-341)
T5 sequence: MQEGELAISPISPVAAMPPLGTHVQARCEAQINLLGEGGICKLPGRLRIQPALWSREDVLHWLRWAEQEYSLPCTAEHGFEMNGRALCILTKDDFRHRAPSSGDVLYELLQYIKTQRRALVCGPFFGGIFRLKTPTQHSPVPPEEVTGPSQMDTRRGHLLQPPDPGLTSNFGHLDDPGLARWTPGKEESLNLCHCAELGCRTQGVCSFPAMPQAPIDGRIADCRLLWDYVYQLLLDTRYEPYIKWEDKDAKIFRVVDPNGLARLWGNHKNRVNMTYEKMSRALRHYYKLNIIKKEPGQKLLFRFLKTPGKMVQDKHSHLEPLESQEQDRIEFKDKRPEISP
Summary of the method: as §1

[7] = biological target: T6, ELF5 (Homo sapiens, UniProt Q9UKW6-2 1-255)
T6 sequence: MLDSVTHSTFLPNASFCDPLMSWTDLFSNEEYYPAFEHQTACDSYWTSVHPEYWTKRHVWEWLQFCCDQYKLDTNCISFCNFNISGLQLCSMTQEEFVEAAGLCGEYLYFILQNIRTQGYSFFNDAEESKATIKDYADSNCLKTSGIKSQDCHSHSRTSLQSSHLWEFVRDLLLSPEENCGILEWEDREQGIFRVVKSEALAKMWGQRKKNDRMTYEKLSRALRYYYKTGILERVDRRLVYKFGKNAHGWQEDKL
Summary of the method: as §1

[8] = biological target: T7, ETV3 (Homo sapiens, UniProt P41162-2 1-143)
T7 sequence: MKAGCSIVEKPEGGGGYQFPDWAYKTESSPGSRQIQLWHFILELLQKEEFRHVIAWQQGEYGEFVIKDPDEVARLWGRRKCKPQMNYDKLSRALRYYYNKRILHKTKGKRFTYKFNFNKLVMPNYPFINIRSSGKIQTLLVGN
Summary of the method: as §1

[9] = biological target: ETV6 (Homo sapiens, UniProt P41212 1-452)
Summary of the method: as §1

Sequence of ETV6 (P41212 whole entry): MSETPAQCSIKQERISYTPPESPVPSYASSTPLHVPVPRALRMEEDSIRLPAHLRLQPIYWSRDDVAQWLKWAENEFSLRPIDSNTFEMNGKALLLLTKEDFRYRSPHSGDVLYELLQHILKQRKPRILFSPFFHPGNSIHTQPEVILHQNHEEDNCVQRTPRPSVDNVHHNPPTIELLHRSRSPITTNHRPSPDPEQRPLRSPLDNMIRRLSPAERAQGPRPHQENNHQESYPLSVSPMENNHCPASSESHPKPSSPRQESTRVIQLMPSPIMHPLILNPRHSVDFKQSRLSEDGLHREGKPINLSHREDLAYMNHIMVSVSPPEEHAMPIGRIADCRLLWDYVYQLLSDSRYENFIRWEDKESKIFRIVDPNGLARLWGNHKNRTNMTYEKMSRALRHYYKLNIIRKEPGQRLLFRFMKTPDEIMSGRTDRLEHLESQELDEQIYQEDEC
Sequence of ETV1 (P50549 whole entry, the tested form may be a part): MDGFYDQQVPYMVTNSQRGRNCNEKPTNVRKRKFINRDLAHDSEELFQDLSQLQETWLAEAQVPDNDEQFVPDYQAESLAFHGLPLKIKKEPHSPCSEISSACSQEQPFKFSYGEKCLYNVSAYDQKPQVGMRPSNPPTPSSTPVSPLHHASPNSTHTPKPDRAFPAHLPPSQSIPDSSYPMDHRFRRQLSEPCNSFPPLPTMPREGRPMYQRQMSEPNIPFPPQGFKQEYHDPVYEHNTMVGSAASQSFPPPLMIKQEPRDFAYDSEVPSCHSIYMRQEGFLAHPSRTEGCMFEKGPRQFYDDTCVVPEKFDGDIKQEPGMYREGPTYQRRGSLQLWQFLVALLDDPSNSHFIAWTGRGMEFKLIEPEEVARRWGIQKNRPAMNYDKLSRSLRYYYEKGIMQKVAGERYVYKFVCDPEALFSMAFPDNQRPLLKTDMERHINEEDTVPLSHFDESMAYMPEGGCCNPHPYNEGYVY

GTTCAA
binding signal [1]: 1.23 fold enrichment (6-mer frequency, TF over GST control)
binding signal [2]: 1.14 fold enrichment (6-mer frequency, TF over GST control)
binding signal [3]: 1.19 fold enrichment (6-mer frequency, TF over GST control)
binding signal [4]: 1.14 fold enrichment (6-mer frequency, TF over GST control)
binding signal [5]: 1.22 fold enrichment (6-mer frequency, TF over GST control)
binding signal [6]: 1.03 fold enrichment (6-mer frequency, TF over GST control)
binding signal [7]: 1.12 fold enrichment (6-mer frequency, TF over GST control)
binding signal [8]: 1.15 fold enrichment (6-mer frequency, TF over GST control)
binding signal [9]: 1.16 fold enrichment (6-mer frequency, TF over GST control)
